These results are taken from PubChem BioAssay (NCI).

Test [1] is described as follows: NCI Yeast Anticancer Drug Screen. Data for the rad50 strain (AID 155).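 Also: 0% = growth of vehicle-only cultures of the same strain.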 The conditions noted are these: S. cerevisiae rad50 strain growth inhibition, hits give high values. Summed up: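 Growth of the mutant yeast was measured after compound exposure and referenced to vehicle-treated cultures.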
Test [2] can be described thus: NCI Yeast Anticancer Drug Screen. Data for the mec2-1 strain (AID 157). Particulars: S. cerevisiae mec2-1 strain, hits give high values. Summed up:
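Cells of the genetically defined mec2-1 yeast strain are incubated with test compound. Inhibition of growth is calculated against vehicle-treated controls.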

Test [3] is described as follows: NCI Yeast Anticancer Drug Screen. Data for the sgs1 mgt1 strain (AID 161).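 Also: 0% = growth of cultures given vehicle only.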 The conditions noted are these: S. cerevisiae sgs1 mgt1 strain, hits give high values. Summed up: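 Test agents were incubated with a DNA-repair-mutant yeast strain. Growth was then read and compared against vehicle-treated controls.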
Test [4] in a line: NCI Yeast Anticancer Drug Screen. Data for the cln2 rad14 strain (AID 165).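 Also: 0% = growth equal to vehicle treated cultures.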 Particulars: S. cerevisiae cln2 rad14 strain, hits give high values. The essentials:
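The screen exposed genetically defined yeast (cln2 rad14) to test compounds and scored growth inhibition relative to vehicle-treated controls.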

Test [5] can be described thus: NCI Yeast Anticancer Drug Screen. Data for the bub3 strain (AID 167). The conditions noted are these: S. cerevisiae bub3 mutant strain, hits give high values. The essentials: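 Whole-cell yeast assay. The mutant strain was incubated with compounds, and growth inhibition was determined by comparison with vehicle-treated cells.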
Test [6] is described as follows: NCI Yeast Anticancer Drug Screen. Data for the mlh1 rad18 strain (AID 175). The conditions noted are these: S. cerevisiae mlh1 rad18 strain growth inhibition, hits give high values. Summed up:
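Compound-treated yeast growth, normalised to vehicle controls. Strain bears defined DNA repair mutations.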

Where [7] appears, read: at 5.0 µM (retest, dose inferred, filed as 0.5).
Setting [8] is: at 50.0 µM (retest, dose inferred, filed as 5.0).

The panel holds about 79,000 compounds, 15% with a hit somewhere; the sample as a whole holds those more often. A number with no mark means an inactive call. Activity calls are given as the source filed them. Rule as the data show it: active = growth inhibition above about 70%; inactive = the rest.

For `CC(=O)OC1=CC2=CC[C@H]3[C@@H]4CCC(=O)[C@@]4(C)CC(=O)[C@]3(S)[C@@]2(C)CC1`, the growth inhibition in test [1] (setting [7]) is 14%; in test [1] (setting [8]), 18%; in test [1] (at 50.0 µM) it was 77.5% (active); in test [2] (setting [7]), 3%; in test [2] (setting [8]), 8%; in test [2] (at 50.0 µM), 25.5%. The growth inhibition in test [3] (setting [7]) is 8%; in test [3] (setting [8]), -20%; in test [3] (at 50.0 µM), -4.4%; in test [4] (setting [7]) it was -16%; in test [4] (setting [8]) it was -70%; in test [4] (at 50.0 µM) it was -15.7%. Also, the growth inhibition in test [5] (setting [7]) is -8%; in test [5] (setting [8]), -3%; in test [5] (at 50.0 µM) it was 60.6%; in test [6] (setting [7]), -13%; in test [6] (setting [8]), 11%; in test [6] (at 50.0 µM), 54.1%.

Regarding `CC(=O)C(CN1CCOCC1)C(c1ccccc1)c1c(O)c2ccccc2oc1=O` (stereo not given), the growth inhibition was 7% in test [1] (setting [7]); 73% (active) in test [1] (setting [8]); -1.6% in test [1] (at 50.0 µM); 5% in test [2] (setting [7]); 75% (active) in test [2] (setting [8]); -12.3% in test [2] (at 50.0 µM). The growth inhibition is 3% in test [3] (setting [7]); 80% (active) in test [3] (setting [8]); 9.4% in test [3] (at 50.0 µM); 5% in test [4] (setting [7]); 79% (active) in test [4] (setting [8]); 0.25% in test [4] (at 50.0 µM). Also, the growth inhibition in test [5] (setting [7]) was 22%; in test [5] (setting [8]), 83% (active); in test [5] (at 50.0 µM), 21.9%; in test [6] (setting [7]), 6%; in test [6] (setting [8]), 81% (active); in test [6] (at 50.0 µM), -13.5%.

For the compound `O=[N+]([O-])c1cccc(SC(Cl)(Cl)Cl)c1`, the growth inhibition was 8% in test [1] (setting [7]); 97% (active) in test [1] (setting [8]); 99.5% (active) in test [1] (at 50.0 µM); 40% in test [2] (setting [7]); 99% (active) in test [2] (setting [8]); 99.5% (active) in test [2] (at 50.0 µM). Also, the growth inhibition in test [3] (setting [7]) was 31%; in test [3] (setting [8]), 99% (active); in test [3] (at 50.0 µM), 99.1% (active); in test [4] (setting [7]), -11%; in test [4] (setting [8]), 96% (active); in test [4] (at 50.0 µM), 97.1% (active). Besides, the growth inhibition is -1% in test [5] (setting [7]); 99% (active) in test [5] (setting [8]); 99.2% (active) in test [5] (at 50.0 µM); 45% in test [6] (setting [7]); 99% (active) in test [6] (setting [8]); 99.3% (active) in test [6] (at 50.0 µM).

`Cc1ccc2c(C)c3ccc4ccccc4c3c[n+]2c1`: the growth inhibition was 74% (active) in test [1] (setting [7]); 94% (active) in test [1] (setting [8]); 71.2% (active) in test [1] (at 50.0 µM); 65% in test [2] (setting [7]); 89% (active) in test [2] (setting [8]); 83.5% (active) in test [2] (at 50.0 µM). The growth inhibition is 87% (active) in test [3] (setting [7]); 95% (active) in test [3] (setting [8]); 85.2% (active) in test [3] (at 50.0 µM); 51% in test [4] (setting [7]); 71% (active) in test [4] (setting [8]); 52.6% in test [4] (at 50.0 µM). Further, the growth inhibition was 69% in test [5] (setting [7]); 88% (active) in test [5] (setting [8]); 86.5% (active) in test [5] (at 50.0 µM); 52% in test [6] (setting [7]); 88% (active) in test [6] (setting [8]); 72.5% (active) in test [6] (at 50.0 µM).

On to `COCC(C#N)NC1CC(OC2CC(O)(C(=O)CO)Cc3c(O)c4c(c(O)c32)C(=O)c2c(OC)cccc2C4=O)OC(C)C1O` (stereo not given), for which the growth inhibition in test [1] (setting [7]) was 63%; in test [1] (setting [8]), 97% (active); in test [1] (at 50.0 µM) it was 91.3% (active); in test [2] (setting [7]) it was 29%; in test [2] (setting [8]), 98% (active); in test [2] (at 50.0 µM) it was 89% (active). The growth inhibition in test [3] (setting [7]) is 52%; in test [3] (setting [8]), 98% (active); in test [3] (at 50.0 µM) it was 90.2% (active); in test [4] (setting [7]) it was 39%; in test [4] (setting [8]), 96% (active); in test [4] (at 50.0 µM), 88.7% (active). Besides, the growth inhibition in test [5] (setting [7]) was 43%; in test [5] (setting [8]), 98% (active); in test [5] (at 50.0 µM), 92.1% (active); in test [6] (setting [7]) it was 44%; in test [6] (setting [8]) it was 97% (active); in test [6] (at 50.0 µM), 89.8% (active).

`Cc1[cH-]c(=O)n(-c2ccccc2)n1.[Au+].[Au].c1ccc([PH+](c2ccccc2)c2ccccc2)cc1.c1ccc([PH+](c2ccccc2)c2ccccc2)cc1`: the growth inhibition in test [1] (setting [7]) is 27%; in test [1] (setting [8]), 65%; in test [1] (at 50.0 µM), 88.8% (active); in test [2] (setting [7]) it was 32%; in test [2] (setting [8]), 96% (active); in test [2] (at 50.0 µM) it was 90.3% (active). Besides, the growth inhibition in test [3] (setting [7]) is 33%; in test [3] (setting [8]) it was 93% (active); in test [3] (at 50.0 µM), 91.5% (active); in test [4] (setting [7]) it was 18%; in test [4] (setting [8]), 65%; in test [4] (at 50.0 µM) it was 88.7% (active). The growth inhibition in test [5] (setting [7]) was 19%; in test [5] (setting [8]), 87% (active); in test [5] (at 50.0 µM), 89.4% (active); in test [6] (setting [7]) it was 35%; in test [6] (setting [8]), 79% (active); in test [6] (at 50.0 µM) it was 83% (active).

In the case of `O=[As](O)(O)CCc1ccccc1`, the growth inhibition in test [1] (setting [7]) is -148%; in test [1] (setting [8]), -168%; in test [1] (at 50.0 µM), 2.3%; in test [2] (setting [7]), -50%; in test [2] (setting [8]) it was -54%; in test [2] (at 50.0 µM) it was 3.75%. In addition, the growth inhibition in test [3] (setting [7]) is -67%; in test [3] (setting [8]) it was -56%; in test [3] (at 50.0 µM), 8.35%; in test [4] (setting [7]), -58%; in test [4] (setting [8]), -65%; in test [4] (at 50.0 µM) it was 17.4%. In addition, the growth inhibition in test [5] (setting [7]) was -67%; in test [5] (setting [8]), -78%; in test [5] (at 50.0 µM), -5.95%; in test [6] (setting [7]), -146%; in test [6] (setting [8]), -115%; in test [6] (at 50.0 µM), 5.7%.

Turning to `CC(=O)NC1C(O[C@H]2CC[C@@]3(C)C(CC[C@]4(C)C3CC=C3C5CC(C)(C)CC[C@]5(C(=O)O)CCC34C)C2(C)C)OC(CO)C(O)C1O` (stereo not given in full), the growth inhibition in test [1] (setting [7]) is 42%; in test [1] (setting [8]) it was 98% (active); in test [1] (at 50.0 µM), 91% (active); in test [2] (setting [7]), 69%; in test [2] (setting [8]), 99% (active); in test [2] (at 50.0 µM), 92.8% (active). The growth inhibition in test [3] (setting [7]) is 44%; in test [3] (setting [8]) it was 99% (active); in test [3] (at 50.0 µM), 90.2% (active); in test [4] (setting [7]), 74% (active); in test [4] (setting [8]), 99% (active); in test [4] (at 50.0 µM), 91% (active). For the same compound, the growth inhibition in test [5] (setting [7]) was 77% (active); in test [5] (setting [8]) it was 98% (active); in test [5] (at 50.0 µM), 91.2% (active); in test [6] (setting [7]), 48%; in test [6] (setting [8]), 99% (active); in test [6] (at 50.0 µM), 90% (active).

`CCN1CCC(O)(c2ccc(O)cc2)C(C(=O)c2ccc(O)cc2)C1` (stereo not given): the growth inhibition was -9% in test [1] (setting [7]); -9% in test [1] (setting [8]); 72% (active) in test [1] (at 50.0 µM); -9% in test [2] (setting [7]); 8% in test [2] (setting [8]); 82.6% (active) in test [2] (at 50.0 µM). In addition, the growth inhibition in test [3] (setting [7]) was 6%; in test [3] (setting [8]), 13%; in test [3] (at 50.0 µM) it was 91.3% (active); in test [4] (setting [7]), 18%; in test [4] (setting [8]) it was 21%; in test [4] (at 50.0 µM) it was 7.1%. Moreover, the growth inhibition in test [5] (setting [7]) was -9%; in test [5] (setting [8]) it was 19%; in test [5] (at 50.0 µM), 13.3%; in test [6] (setting [7]), 1%; in test [6] (setting [8]), 29%; in test [6] (at 50.0 µM), 86.7% (active).

In the case of `CO/C1=C\C(C)=C\C(C)C(O)C(C)C/C(C)=C/C=C/C(OC)C(C(C)C(O)C(C)C2(O)CC(O)C(C)C(C(C)C)O2)OC1=O` (stereo not given), the growth inhibition was 1% in test [1] (setting [7]); 84% (active) in test [1] (setting [8]); 85.2% (active) in test [1] (at 50.0 µM); -11% in test [2] (setting [7]); 59% in test [2] (setting [8]); 77.3% (active) in test [2] (at 50.0 µM). Also, the growth inhibition in test [3] (setting [7]) is 8%; in test [3] (setting [8]), 85% (active); in test [3] (at 50.0 µM), 84.5% (active); in test [4] (setting [7]) it was 9%; in test [4] (setting [8]), 78% (active); in test [4] (at 50.0 µM), 74.1% (active). For the same compound, the growth inhibition in test [5] (setting [7]) was 5%; in test [5] (setting [8]) it was 88% (active); in test [5] (at 50.0 µM), 86.2% (active); in test [6] (setting [7]) it was 0%; in test [6] (setting [8]), 88% (active); in test [6] (at 50.0 µM), 81.2% (active).
